From PubChem BioAssay (Tox21) come the findings set out here.

Values joined by “and” are separate entries in the source; they are usually repeats but may differ in a detail not shown here. Identical values can stand only once. Records with an inconclusive call do not appear. Where a structure was tested more than once in an assay, its records may differ in their call. Active and inactive are the calls of the source. Unless noted, calls come from the whole dose curve; as a rule, active = well fitted curve in the direction sought with a large enough effect in the repeat runs; inconclusive = weak or mixed curves; inactive = no such curve, though single readings can be large; an effect the other way counts as inactive or inconclusive.

Assay [1] in a line: qHTS assay for small molecules that induce genotoxicity in human embryonic kidney cells expressing luciferase-tagged ATAD5 (AID 651632). Note: nearly all actives have a fitted effect of over 15% in size. Note: potency is the fitted concentration of half-maximal effect. An outline of the steps: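 DMSO vehicle served as the control. HEK293T reporter cells, 16 hr at 37C, then 30 min Amplite at room temperature; ATAD5 induction is measured as luciferase activity.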
(In general: In qHTS, concentration-response curves come from the screen itself.)

A short description of assay [2]: qHTS assay for small molecule agonists of the p53 signaling pathway - cell viability (AID 651633; calls by dose curve; note: nearly all actives have a fitted effect of over 30% in size; note: potency is the fitted concentration of half-maximal effect). The gist of the method: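 p53RE-bla cells were treated with compound for 16 hours at 37 C. Cytotoxicity was then measured as CellTiter-Glo luminescence after 30 min at room temperature.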
The nature of assay [3]: qHTS assay for small molecule disruptors of the mitochondrial membrane potential - cell viability (AID 720634; calls by dose curve; note: nearly all actives have a fitted effect of over 20% in size; note: potency is the fitted concentration of half-maximal effect). The gist of the method: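 Viability of HepG2 cells is scored from ATP content by luminescence; cells are exposed to compound for 1 hr at 37 C and 5% CO2, then dosed with m-MPI dye before the CellTiter-Glo reagent.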
Assay [4] in a line: qHTS assay for small molecule disruptors of the mitochondrial membrane potential (AID 720635). Note: potency is the fitted concentration of half-maximal effect. An outline of the steps:
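HepG2 cells exposed to compound 1 hr at 37C, then Mito-MPS dye 30 min. Ratio read of aggregate (540/590 nm) versus monomer (490/535 nm) fluorescence.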

Assay [5] is described as follows: qHTS assay to test for compound auto fluorescence at 590 nm (red) in HepG2 cells (AID 720674). An outline of the steps:
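Fluorescence at 590 nm emission following 540 nm excitation was recorded from HepG2 wells one hour after compound transfer, with DMSO-only wells as vehicle and Rose Bengal sodium equivalency as the scale.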

A short description of assay [6]: qHTS assay to test for compound auto fluorescence at 535 nm (green) in HepG2 cells (AID 720675).
Assay [7] in a line: qHTS assay to test for compound auto fluorescence at 460 nm (blue) in HEK293 cells (AID 720678). The gist of the method: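 HEK293 cells (2,000/well, medium with 10% dialyzed FBS) attached 4-5 hr, then exposed to compound overnight at 37C, 5% CO2. Blue fluorescence read at 405/460 nm, with triamterene as reference fluorophore.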
A short description of assay [8]: qHTS assay to test for compound auto fluorescence at 590 nm (red) in HEK293 cells (AID 720679). The gist of the method:
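HEK293 cells (2,000/well, 10% dialyzed FBS) attached 4-5 hr, then dosed with compound or DMSO and incubated overnight at 37C, 5% CO2. Red fluorescence read at 540/590 nm, Rose Bengal sodium as reference fluorophore.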

Assay [9] in a line: qHTS assay to test for compound auto fluorescence at 535 nm (green) in HEK293 cells (AID 720680).
The nature of assay [10]: qHTS assay to test for compound auto fluorescence at 460 nm (blue) in HEK293 cell free culture (AID 720681). An outline of the steps: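 Compounds were added to cell-free DMEM with 10% FBS and fluorescence read directly. The blue channel used 405 nm excitation and 460 nm emission, with triamterene as the reference fluorophore.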
Assay [11] in a line: qHTS assay to test for compound auto fluorescence at 535 nm (green) in HEK293 cell free culture (AID 720682). The gist of the method: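 Green-channel intensity (Ex/Em 485/535 nm) was recorded from compound-treated wells containing only DMEM with 10% FBS. Fluorescein provided the equivalency standard.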
Assay [12] can be described thus: qHTS assay to test for compound auto fluorescence at 590 nm (red) in HEK293 cell free culture (AID 720683). The gist of the method:
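Cell-free wells of DMEM with 10% FBS received compound, and intrinsic fluorescence was read at excitation/emission 540/590 nm. Values expressed as equivalence to Rose Bengal sodium.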

A short description of assay [13]: qHTS assay to test for compound auto fluorescence at 460 nm (blue) in HepG2 cell free culture (AID 720685). An outline of the steps:
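Cell-free plates of MEM plus 10% FBS received 23 nL compound or DMSO vehicle; blue-channel (405/460 nm) intensity scored against triamterene as reference fluorophore.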

Assay [14] can be described thus: qHTS assay to test for compound auto fluorescence at 535 nm (green) in HepG2 cell free culture (AID 720686).
The target of assay [15] is Glucocorticoid receptor (Homo sapiens) (UniProt P04150). Put plainly: qHTS assay to identify small molecule agonists of the glucocorticoid receptor (GR) signaling pathway (AID 720691; active = well fitted activation curve with a large enough effect in the signal ratio in the repeat runs, not every such curve was filed as active; the % refers to the signal ratio). The gist of the method: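 Compounds in DMSO, alongside positive controls, were added to GR-bla HeLa reporter cells and incubated 18 h at 37 C; GRE-driven beta-lactamase was detected by fluorescence after 2 h with FRET substrate at room temperature.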

Assay [16] in a line: qHTS assay for small molecule agonists of the p53 signaling pathway (AID 651631; calls by dose curve; note: nearly all actives have a fitted effect of over 15% in size; note: potency is the fitted concentration of half-maximal effect). An outline of the steps:
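We treat p53RE-bla HCT-116 cells with compounds for 16 h at 37 °C, add LiveBLAzer B/G FRET substrate for 2 h at room temperature, and measure fluorescence intensity.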

Assay [17] in a line: qHTS assay for small molecules that induce genotoxicity in human embryonic kidney cells expressing luciferase-tagged ATAD5 - cell viability (AID 651634; calls by dose curve; note: nearly all actives have a fitted effect of over 25% in size; note: potency is the fitted concentration of half-maximal effect). The gist of the method: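 Here HEK293T cells with the ATAD5 luciferase reporter are incubated with test compounds for 15.5 hr, and cytotoxicity is then gauged by measuring protease activity in live cells using fluorescence.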

A short description of assay [18]: qHTS assay to test for compound auto fluorescence at 590 nm (red) in HepG2 cell free culture (AID 720684). An outline of the steps: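 Auto fluorescence equivalency versus Rose Bengal sodium, red channel Ex/Em 540/590 nm; compounds in cell-free MEM/10% FBS; DMSO vehicle control.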
Assay [19] can be described thus: qHTS assay to test for compound auto fluorescence at 460 nm (blue) in HepG2 cells (AID 720687). An outline of the steps: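 HepG2 cells in MEM with 10% FBS, attached overnight at 37 C, were exposed to compound or DMSO for 1 hr at 37 C, 5% CO2. Blue fluorescence was read at 405/460 nm, with triamterene as reference fluorophore.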
Assay [20] deals with Glucocorticoid receptor (Homo sapiens) (UniProt P04150). Put plainly: qHTS assay to identify small molecule antagonists of the glucocorticoid receptor (GR) signaling pathway (AID 720692; active = well fitted inhibition curve with a large enough effect in the signal ratio in the repeat runs, not every such curve was filed as active; the % refers to the signal ratio). The gist of the method:
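In a 1536-well cell format, compounds were added 4 h after seeding GR-bla HeLa cells, together with dexamethasone at 5 nM final; reporter activity was measured by FRET-substrate fluorescence following 18 h at 37 C.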

Sequence of Glucocorticoid receptor (Homo sapiens) (P04150 whole entry, looked up): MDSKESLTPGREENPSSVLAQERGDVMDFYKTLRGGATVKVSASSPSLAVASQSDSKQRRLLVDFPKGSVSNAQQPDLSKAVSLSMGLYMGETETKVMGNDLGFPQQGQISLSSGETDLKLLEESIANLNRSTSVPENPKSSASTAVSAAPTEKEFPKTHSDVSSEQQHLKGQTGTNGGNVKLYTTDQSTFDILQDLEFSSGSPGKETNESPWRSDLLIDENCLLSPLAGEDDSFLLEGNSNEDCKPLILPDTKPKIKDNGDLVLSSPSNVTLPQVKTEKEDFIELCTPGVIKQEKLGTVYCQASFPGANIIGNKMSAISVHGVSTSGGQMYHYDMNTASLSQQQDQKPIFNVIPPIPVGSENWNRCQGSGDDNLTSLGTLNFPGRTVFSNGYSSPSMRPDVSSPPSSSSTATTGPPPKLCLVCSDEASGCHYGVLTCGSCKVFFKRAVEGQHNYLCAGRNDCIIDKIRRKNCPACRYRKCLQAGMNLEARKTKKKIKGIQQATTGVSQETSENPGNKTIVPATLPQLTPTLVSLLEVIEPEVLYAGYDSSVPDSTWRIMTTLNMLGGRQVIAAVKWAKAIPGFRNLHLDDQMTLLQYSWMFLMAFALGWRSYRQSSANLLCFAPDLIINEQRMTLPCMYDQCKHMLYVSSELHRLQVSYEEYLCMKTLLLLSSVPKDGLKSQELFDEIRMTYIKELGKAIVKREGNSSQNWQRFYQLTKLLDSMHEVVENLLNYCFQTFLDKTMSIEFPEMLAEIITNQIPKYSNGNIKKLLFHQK

Regarding `CCCCCCC(O)CCCCCCCCCCC(=O)O` (stereo not given), the Potency entry in assay [1], in [2], in assay [6], in [7], in [9] and in [10] was “inactive” throughout. For the same molecule, the Potency entry in assay [11], in [13], in [14] and in assay [15] was “inactive” throughout. The Potency result in assay [3] is “inactive and 54.5 µM (active)”; in assay [4] it was “inactive and 54.5 µM (active)”. Besides, the outcome in assay [5], in assay [8] and in assay [12] was inactive.
Regarding `COC(c1ccccc1)(c1ccccc1)[C@H](Oc1nc(C)cc(C)n1)C(=O)O`, the Potency entry in assay [16], in assay [2], in [3], in assay [4], in assay [6] and in assay [7] was “inactive” throughout. For the same molecule, the Potency result in assay [9], in assay [10], in [11], in assay [13], in assay [14] and in assay [15] was “inactive” each time. Moreover, the call in assay [5] and in assay [12] was inactive.
`O=Nc1ccc(Nc2ccccc2)cc1`: the Potency in [16] was 27.4 µM (active); in assay [17], 48.8 µM (active); in [4], 21.8 µM (active). The outcome in assay [5], in assay [8], in [12] and in [18] was inactive. Besides, the Potency result in assay [6], in [9], in [10], in [11], in [13] and in assay [14] was “inactive” each time. Besides, the Potency result in assay [19] is “inactive”.
Turning to `c1ccc2cc3c(ccc4ccccc43)cc2c1`, the Potency in assay [1] is 68.8 µM (active). Further, the Potency result in [2], in [17], in assay [6], in [7], in assay [9] and in assay [10] was “inactive” each time. Also, the Potency result in assay [11], in [13], in [14] and in [19] was “inactive” throughout. For the same molecule, the molecule was called inactive in assay [5], in [8] and in [12].
Take `NC(=Nc1ccccc1)Nc1ccccc1`: the Potency in assay [1] is 15 µM (active); in assay [4] it was 3.35 µM (active) and 15.4 µM (active). Besides, the Potency entry in assay [2], in [17], in assay [3], in [6], in assay [7] and in [9] was “inactive” in each case. For the same molecule, the Potency entry in assay [10], in assay [11], in [14], in assay [15] and in [20] was “inactive” in each case. Also, the call in [5], in assay [12] and in assay [18] was inactive.
`CC(=O)N[C@@H](CS)C(=O)O`: the Potency result in assay [16], in assay [2], in [3], in assay [6], in assay [7] and in [9] was “inactive” throughout. The Potency result in assay [10], in assay [11], in [14], in assay [15] and in assay [20] was “inactive” in each case. Further, the call in assay [5], in [8], in assay [12] and in [18] was inactive.
`CC(=O)C1=C(C)[C@@H]2C[C@@]3(C1)[C@H](C)CC[C@H]3C2(C)C`: the Potency entry in [16], in [2], in assay [6], in assay [7], in assay [9] and in [10] was “inactive” in each case. Further, the Potency entry in assay [11] and in assay [14] was “inactive” in each case. Also, the call in [5], in assay [8], in [12] and in [18] was inactive.
With `CC(C)(C)c1ccc(O)c(C(C)(C)C)c1`, the Potency result in [1], in assay [6], in assay [7], in assay [9], in assay [10] and in [11] was “inactive” each time. In addition, the Potency result in assay [13], in assay [14] and in assay [19] was “inactive” each time. For the same molecule, the Potency was 60.9 µM (active) and 48.6 µM (active) in assay [2]; 24.2 µM (active) in assay [3]; 2.72 µM (active) and 3.06 µM (active) in [4]. The outcome in [5], in [8] and in assay [12] was inactive.
